Rows were chosen to be rich in hits. Some 2.9% of all compounds tested hit in one or more screens of this group.
DRD3 agonist – D3 dopamine receptor (human) agonism; AID 652048; actives 0.58% (n = 410,000); D3R DiscoveRx beta-arrestin cells, luminescence, 90 min; P35462; max activation, %; in the data active means max activation above about 30%; further: 0% is about no effect
Target sequence (P35462 whole entry, looked up): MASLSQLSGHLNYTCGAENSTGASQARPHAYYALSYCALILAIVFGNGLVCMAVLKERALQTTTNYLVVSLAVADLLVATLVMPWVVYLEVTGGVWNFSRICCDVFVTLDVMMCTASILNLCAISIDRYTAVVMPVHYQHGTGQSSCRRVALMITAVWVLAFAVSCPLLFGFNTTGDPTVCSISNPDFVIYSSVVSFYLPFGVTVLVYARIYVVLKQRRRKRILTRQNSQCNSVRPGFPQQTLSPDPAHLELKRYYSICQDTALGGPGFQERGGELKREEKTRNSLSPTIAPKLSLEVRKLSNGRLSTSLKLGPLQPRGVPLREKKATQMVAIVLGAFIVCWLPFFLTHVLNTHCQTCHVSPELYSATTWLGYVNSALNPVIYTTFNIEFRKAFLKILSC
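Agonist mode: compounds and dopamine controls were applied to plated cells for 90 min at 37 degrees C after an overnight attachment at 1500 cells/well. Luminescent read-out followed 30 - 60 minutes at room temperature with DiscoveRx detection reagent.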
Integrin act MD – integrin-mediated muscular dystrophy alleviation activation; alpha7betagal myoblasts, beta-gal FDG fluorescence, 48 h; Potency, µM (doses to about 38.3 µM), without a hit: at the top dose activation, actives largely listed as activators; actives 0.064% (n = 350,000); AID 624291; active means well fitted activation curve with a large enough effect; inconclusive means small, poorly fitted or top-dose-only effect; inactive means no such curve, though single readings can be large or run the other way;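 further: potency means the concentration at half of the fitted maximal effect; 100% = response of the positive control SU9516; nearly all actives have a fitted effect of over 60% in size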
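Alpha7betagal+/- myoblasts (passage 13) were plated 16-24 hr, then exposed to compounds (1:260 dilution of DMSO stock) for 48 hours at 37C. After MPER lysis, β-galactosidase reporter activity was read as FDG fluorescence (ex 480/em 540) after 30 minutes.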
D3 antag – D3 dopamine receptor (human) antagonism | D3R cells, DiscoveRx beta-arrestin luminescence, antagonist mode; stronger effect = lower value | max response, negative = inhibition, % | P35462 | actives 2.5% (n = 360,000); in the data active means max response below about -50%; inconclusive means no clear call, values can overlap the other calls; further: on the % scale 0 is the no-effect control and ±100 the full control effect
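Cells expressing the human receptor were seeded at 1500 cells/well, incubated overnight at 37 degrees C in 5% CO2, then exposed to library compounds with dopamine controls for 90 minutes at 37 degrees C before luminescent detection.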
* = called active by the depositor; ? = inconclusive; nt = not tested or not shown; ! = not confirmed by another sample; [ ] = another dose, or the depositor's remark.

SMILES	DRD3 agonist	Integrin act MD	D3 antag
COc1cccc(Nc2ncnc3nc[nH]c23)c1	4	0%	-27
Cc1ccccc1NC(=O)c1cccc2c1C(=O)N(C1CCCCC1)C2	1	17%	5
COc1cccc(CC2(CO)CCCN(Cc3ccc(CN4CCCCC4)s3)C2)c1 (stereo unspecified)	-10	-63%	0
COc1ccc(-c2noc3c2-c2nc(-c4ccc(Cl)cc4)sc2CC3)cc1	2	-15%	-18
COc1ccc([N+](=O)[O-])cc1NC(=S)NC(NC(=O)Cc1ccc(OC)c(OC)c1)C(Cl)(Cl)Cl (stereo unspecified)	-12	-20%	-93*
CCn1cc2nc(SCC(=O)Nc3ccc(OC)cc3OC)n(Cc3ccc(OC)cc3)c(=O)c2n1	-13	0%	0
CCOC(=O)N1CCC(=C2c3ccc(Cl)cc3CCc3cccnc32)CC1	52*!	nt	126
O=C(COC(=O)c1ccccc1NCCO)NCCC1=CCCCC1	-15	-17%	-64*
COc1ccc2c3c([nH]c2c1)[C@H]1C[C@H]2[C@H](C[C@@H](O)[C@H](OC)[C@H]2C(=O)O)CN1CC3	2	nt	-2
O=C(NC1CCCC1)C(c1ccc(Cl)cc1)N1CCOCC1 (stereo unspecified)	1	0%	9
COc1ccc(N(CC(=O)N2CCN(c3ccc(Cl)cc3)CC2)S(=O)(=O)c2c(C)noc2C)cc1	0	-11%	-1
C=CCNc1nc(NCCOc2ccccc2Cl)c2sc(-c3ccccc3)cc2n1	-13	nt	-67*
CCc1ccc2nc(N(Cc3cccnc3)C(=O)c3ccc(C#N)cc3)sc2c1	-11	nt	nt
CC1CN(CCCSc2ccc(Cl)cc2)CC(C)O1 (stereo unspecified)	-18	-17%	-71*
COc1ccc(S(=O)(=O)NC(=O)C2(C)CCN2C(=O)CCc2ccc(Cl)cc2Cl)cc1 (stereo unspecified)	8	nt	2
COc1ccc(Br)c(Cn2c(C)c(C(=O)NCc3cccc([N+](=O)[O-])c3)sc2=O)c1	0	nt	-15
O=C(N/N=C/c1cc(Cl)cc([N+](=O)[O-])c1O)C1CC1	-19	21%	-57*
S=C(NCCCN1CCOCC1)N(Cc1ccccc1)Cc1ccccc1	-2	-19%	-93*
COc1cc2c(cc1OC)C(c1cc(OC)c(O)c(OC)c1)CC(=O)N2 (stereo unspecified)	4	nt	nt
CCOC(=O)C1=CN(Cc2cccc(F)c2)S(=O)(=O)N(CC)C1c1ccc(C(F)(F)F)cc1 (stereo unspecified)	-9	4%	-55*
Cc1ccc(NC(=O)Cn2nnc(C(=O)NCCc3ccccc3)c2N)cc1C	-5	nt	nt
O=C1NC[C@H](Cc2ccccc2)N(C[C@@H]2CCCN2C[C@H](Cc2ccc(O)cc2)N2C[C@H](Cc3ccc(O)cc3)N(CCc3ccccc3)C(=O)C2=O)C1=O	2	nt	15
CCN1CCC(NC(=O)Nc2ccccc2C(=O)OC)CC1	-4	?	2
Cc1nn(-c2ccccc2)c2c1c(C)c(CCC(=O)N1CCOCC1)c(=O)n2C	8	-17%	-4
CN1C[C@H]2CON(C)[C@H]2C[C@H]1c1cccc(-c2ccccc2)c1	-32	-3%	11
SMILES	DRD3 agonist	Integrin act MD	D3 antag
COc1ccc(N2CCN(c3ncnc4scc(-c5ccccc5)c34)CC2)cc1	31*	5%	67
Cc1nnc(Sc2cc(NCCO)c([N+](=O)[O-])c3nonc23)s1	-16	-60%	-60*
CC(C)(C)c1ccc(OCCCCCCN2CCNCC2)cc1	-13	-78%	-14
Cc1cc(C)cc(CC(=O)N2CCC2(C)C(=O)NS(=O)(=O)c2ccc(C#N)cc2)c1 (stereo unspecified)	70*	nt	0
O=C(CSc1ccc(Cl)cc1)N1CCN(c2ncc(C(F)(F)F)cc2Cl)CC1	15	7%	10
C=C[C@@]1(C)CC(=O)[C@]2(O)[C@@]3(C)[C@@H](O)CCC(C)(C)[C@@H]3[C@H](OC(C)=O)[C@H](O)[C@@]2(C)O1	16	-24%	44
Nc1ccc(C(=O)N/N=C\c2cc(N=Nc3cccc4ccccc34)ccc2O)cc1	-3	-39%	-95*
O=[N+]([O-])c1cc(/C=N/n2c(-c3cccnc3)n[nH]c2=S)ccc1Cl	1	-24%	-14
CC1CCN(c2nc3ccc(C(=O)NCCCN4CCCCC4C)cc3s2)CC1 (stereo unspecified)	-4	-51%	-20
COc1ccc(C(=O)NNC(=O)c2cccc3ccccc23)cc1	5	?	-14
COCCNc1nc(CSc2ccccc2)nc2sc(C)c(C)c12	-3	-1%	-14
CCOC(=O)/C(=C/c1c(C)n(C)c2ccc([N+](=O)[O-])cc12)C(C)=O	-9	-53%	-54*
CC1CCN(c2c(NCC3CCC(C(=O)NCCC4=CCCCC4)CC3)c(=O)c2=O)CC1 (stereo unspecified)	-6	27%	-9
COc1ccc(CNC(=O)c2cccc(S(=O)(=O)N3CCN(c4ccc(F)cc4)CC3)c2)cc1	6	-29%	2
O=c1c2cc(N3CCOCC3)ccc2[nH]c(=S)n1CCCN1CCCC1	-11	0%	-73*
FC(F)(F)c1nc(-c2ccncc2)ncc1-c1nnnn1-c1ccccc1	-5	-12%	-23
CC(C)(C)c1ccc(-n2nc(C#N)c(Cl)cc2=O)cc1	-9	-64%	-95*
Cc1cc(NC(=O)C2C3C=CC(C3)C2C(=O)O)no1 (stereo unspecified)	13	17%[7.66 µM]	29
O=C(NC(c1ccccc1)c1ccsc1)C1CCN(Cc2ccccc2)CC1 (stereo unspecified)	-18	nt	?
COc1ccc(Cn2c(SCC(=O)NCc3ccccc3)nc3ccccc32)cc1	-16	nt	nt
CCC(C)NC(=O)Cn1c(=O)n(-c2ccc(C)c(C)c2)c(=O)c2c3c(sc21)CCCCC3 (stereo unspecified)	8	nt	nt
CC1=NN(C(=S)Nc2ccccc2)C(c2ccccc2)C1 (stereo unspecified)	-8	19%	?
CCN(CC)CCN1C(=O)C(=O)/C(=C(/O)c2ccc(OC(C)C)cc2)C1c1cccs1 (stereo unspecified)	-16	-16%	2
Cc1ccc(S(=O)(=O)N2CCOCC2)cc1C(=O)NCc1ccc2c(c1)OCO2	1	5%	8
N#Cc1c2ccc(OCC(=O)NCc3ccco3)cc2n2ccccc12	12	-3%	12
SMILES	DRD3 agonist	Integrin act MD	D3 antag
COc1ccc(C(=O)CSc2nnc(CN3CCCCC3)n2-c2ccc(F)cc2)cc1	1	-1%	7
O=C(Oc1c(Cl)cc(Cl)c2cccnc12)c1ccco1	-4	-18%	-124*
Cc1csc(SC(C)C(=O)Nc2ccc(F)cc2Cl)n1 (stereo unspecified)	3	-5%	2
CCCS(=O)(=O)NC(=O)C1(C)CCCN(C(=O)c2cc(OC)c(OC)c(OC)c2)C1 (stereo unspecified)	5	nt	18
CC(=O)NC(CC(C)C)C(=O)NC(Cc1ccccc1)C(=O)CCl (stereo unspecified)	-10	-49%	?
Cc1ccccc1NC(=O)/C(C#N)=C/c1ccc(-c2ccc(Cl)c(C(=O)O)c2)o1	-15	21%	-66*
O=C(O)c1ccc2c(c1)C(=O)N(C(Cc1ccc(O)cc1)C(=O)O)C2=O (stereo unspecified)	-2	-8%	-70*

High-throughput results (PubChem)
